FLuc inh: blocks purified firefly luciferase enzyme activity; P08659; purified P. pyralis luciferase, luminescence, biochemical; Potency, µM (titrated, usually from 115 µM), usual class: inhibitors; actives 2.5% (n = 76,000); note: % is set by controls: 0 for no effect and ±100 for the full control effect; nearly all actives have a fitted effect of over 65% in size
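Biochemical qHTS: compound (6-point titration) added to 10uM D-luciferin plus 10uM ATP in Tris acetate pH 7.5 buffer with Mg, Tween-20 and BSA, then purified enzyme at 10nM; light output imaged.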
NPR1 antag: antagonists of human natriuretic peptide receptor Npr1. P16066. HEK293 hNpr1 GloSensor cGMP, ANP-stimulated luminescence. Potency, µM (series often up to 46.3 µM), for the others: at the top dose activity change, negative = inhibition, hits mostly inhibitors. actives 1.6% (n = 76,000). AID 1347048; calls by dose curve; note: % is set by controls: 0 for no effect and ±100 for the full control effect; nearly all actives have a fitted effect of over 60% in size
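Compound pre-incubated 30 min at room temperature on GloSensor-loaded HEK293 cells stably carrying hNpr1 and the pGS-40F cGMP biosensor. Stimulation uses hNppA at 0.1 nM final; luminescence is taken at baseline and 20 min post-agonist.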
NIH3T3 tox: kills NIH 3T3 cells | NIH 3T3 viability, CellTiter-Glo ATP luminescence, 48-72 h | Potency, µM (top dose mostly 96.7 µM), without a hit: at the highest dose activity change, negative = cytotoxicity, actives largely listed as inhibitors | actives 4.3% (n = 94,000); note: % is set by controls: 0 for no effect and ±100 for the full control effect; nearly all actives have a fitted effect of over 55% in size
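Cytotoxicity is measured as loss of cellular ATP: NIH 3T3 cells (400/well) are exposed to compound for 48 or 72 hr at 37 °C, then CellTiter-Glo luminescence is imaged after 10 min at room temperature.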
GPT2 inhibitor: GPT2 alanine aminotransferase inhibition; Recombinant GPT2, coupled pyruvate oxidase/HRP Amplex Red fluorescence; Potency, µM (doses to about 57.7 µM), for the others: at the highest dose activity change, negative = inhibition, actives largely listed as inhibitors; actives 0.25% (n = 100,000); note: % is set by controls: 0 for no effect and ±100 for the full control effect; nearly all actives have a fitted effect of over 60% in size
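Fluorescence of coupled pyruvate oxidase/HRP/Amplex Red system (50uM Amplex, 30 min, dark) reports pyruvate formed by GPT2. Enzyme reaction: 10ng/uL GPT2, 2mM L-alanine, 250uM a-KG, 30 min room temperature, pH 7.5; 50uM AOA control.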
HEK cytotox: cytotoxic compounds in HEK 293 cells; HEK 293 viability, ATP luminescence (CellTiter-Glo), 48-72 h; Potency, µM (titrated, usually from 115 µM), for the others: top-dose activity change, negative = cytotoxicity, actives largely listed as inhibitors; actives 6.6% (n = 94,000); AID 1345083; note: % is set by controls: 0 for no effect and ±100 for the full control effect; nearly all actives have a fitted effect of over 60% in size
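HEK 293 cells at 250 cells/well were exposed to compounds by pintool transfer for 48 or 72 hr at 37 degree Celsius, 5% CO2. Viability was read as ATP-coupled luminescence with CellTiter-Glo after 10 min at room temperature.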
Npr1 antag conf: confirmation of human Npr1 natriuretic peptide receptor antagonists | HEK293 hNpr1 cGMP GloSensor luminescence, ANP-stimulated | AID 1347044 | actives 76% (n = 1,400) | Potency, µM (doses to about 57.6 µM), for inactives: at the top dose activity change, negative = inhibition, hits mostly inhibitors | shares compounds with NPR1 antag; calls by dose curve; note: nearly all actives have a fitted effect of over 70% in size
NPR2 antag: selectivity test of Npr1 antagonists against human Npr2. shares compounds with NPR1 antag. HEK293 hNpr2 GloSensor cGMP luminescence, CNP-stimulated. Potency, µM (doses to about 57.6 µM), inactives show top-dose activity change, negative = inhibition, hits mostly inhibitors. actives 67% (n = 1,400); calls by dose curve; note: nearly all actives have a fitted effect of over 70% in size
Target sequence (P20594 whole entry, looked up): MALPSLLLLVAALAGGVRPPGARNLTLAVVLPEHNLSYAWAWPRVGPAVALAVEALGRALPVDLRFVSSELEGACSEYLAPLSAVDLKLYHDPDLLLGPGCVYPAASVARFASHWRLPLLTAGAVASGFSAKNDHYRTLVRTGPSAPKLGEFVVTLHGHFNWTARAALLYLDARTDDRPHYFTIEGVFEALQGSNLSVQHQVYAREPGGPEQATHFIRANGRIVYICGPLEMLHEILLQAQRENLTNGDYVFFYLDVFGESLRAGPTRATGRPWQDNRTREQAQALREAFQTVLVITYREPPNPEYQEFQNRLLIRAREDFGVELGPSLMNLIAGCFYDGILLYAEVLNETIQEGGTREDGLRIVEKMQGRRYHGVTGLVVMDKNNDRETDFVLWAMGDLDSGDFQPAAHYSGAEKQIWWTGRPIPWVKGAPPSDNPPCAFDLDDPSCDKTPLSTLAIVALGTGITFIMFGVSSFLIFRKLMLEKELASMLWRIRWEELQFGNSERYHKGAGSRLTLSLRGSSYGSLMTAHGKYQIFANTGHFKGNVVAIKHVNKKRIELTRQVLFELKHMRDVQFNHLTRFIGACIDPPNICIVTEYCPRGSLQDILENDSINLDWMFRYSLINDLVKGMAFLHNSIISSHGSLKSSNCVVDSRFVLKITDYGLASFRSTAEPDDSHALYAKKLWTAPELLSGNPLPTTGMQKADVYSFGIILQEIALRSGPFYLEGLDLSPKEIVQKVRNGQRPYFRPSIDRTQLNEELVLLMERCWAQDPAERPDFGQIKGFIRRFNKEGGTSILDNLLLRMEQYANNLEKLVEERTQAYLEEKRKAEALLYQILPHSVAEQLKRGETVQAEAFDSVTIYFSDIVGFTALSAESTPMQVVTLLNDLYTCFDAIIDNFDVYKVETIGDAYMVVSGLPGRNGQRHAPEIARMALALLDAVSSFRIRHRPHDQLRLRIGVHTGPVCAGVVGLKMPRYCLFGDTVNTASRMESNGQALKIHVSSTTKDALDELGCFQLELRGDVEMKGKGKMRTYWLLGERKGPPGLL
FLuc counter: FLuc enzyme inhibition, Npr1 counter-screen; shares compounds with NPR1 antag; purified FLuc enzyme, luminescence, Km substrate; Potency, µM (highest dose often 57.6 µM), inactives show top-dose activity change, negative = inhibition, hits mostly inhibitors; actives 0.7% (n = 1,400); AID 1347047; note: 0% is about no effect
GloSensor cGMP: control cell line activity, Npr1 antagonist counter-screen. shares compounds with NPR1 antag. HEK293 GloSensor cGMP, SNP-stimulated, luminescence. Potency, µM (doses to about 57.6 µM), inactives show at the highest dose activity change, negative = inhibition, usual class: inhibitors. actives 69% (n = 1,400). AID 1347051; calls by dose curve; note: % is set by controls: 0 for no effect and ±100 for the full control effect; nearly all actives have a fitted effect of over 70% in size
An asterisk follows results filed as active; i = inactive; ? = inconclusive; · = no result given; [ ] = another dose, or the depositor's remark. The list is not random: actives were taken first. Their share in the collection is about 10%. Unless noted, calls come from the whole dose curve; as a rule, active = well fitted curve in the direction sought with a large enough effect; inconclusive = small, poorly fitted or top-dose-only effect, or another doubt; inactive = no such curve, though single readings can be large; an effect the other way counts as inactive or inconclusive. Potency is the fitted concentration of half-maximal effect.

SMILES	FLuc inh	NPR1 antag	NIH3T3 tox	GPT2 inhibitor	HEK cytotox	Npr1 antag conf	NPR2 antag	FLuc counter	GloSensor cGMP
Cc1ccc(-c2ccccc2CN2CCC(C(=O)NCc3ccc(Cl)cc3)CC2)cc1Cl	·	·	?	-7.0%	?	·	·	·	·
Oc1ccc(C=Cc2cc(O)cc(O)c2)cc1	·	·	·	-27.3%	·	·	·	·	·
O=C(Nc1cccc(-c2nnc3n2CCCC3)c1)C1CCC1	i	0.6%	5.0%	i	-11.0%	·	·	·	·
COCCn1cnnc1CCNC(=O)c1oc2cc(OC)ccc2c1C	i	-0.7%	-1.0%	i[11.5 µM]	-0.4%	·	·	·	·
COCCn1c(=O)c2c(n1Cc1ccccc1)CN(Cc1cncc(OC)c1)CC2	i	-0.6%[70.6 µM]	?	-5.6%[88.5 µM]	i	·	·	·	·
CCOc1ccc(CC(=O)N2CCC(Cc3nc(-c4ccccc4)no3)CC2)cc1	i	15.8µM*	?	i	22.4µM*	13.7µM*	17.2µM*	9.1%	12.2µM*
O=C(NCCCc1ccccc1)C1CN(C2CCCCC2)C(=O)N1 (centres undefined)	·	·	?	i	?	·	·	·	·
Fc1ccc(-c2cnc([C@@H]3COCCN3Cc3cccnc3)[nH]2)c(F)c1	i	-10.9%[70.6 µM]	?	?	?	·	·	·	·
O=C(NCc1ccccc1)c1nc2c(o1)CCN(Cc1ccc(F)cc1F)CC2	i	25.1µM*	70.8µM*	-0.9%[88.5 µM]	100µM*	39.6µM*	35.3µM*	1.1%[86.2 µM]	39.6µM*
CC(C)c1nncn1C1CCN(S(=O)(=O)c2ccc(Br)s2)CC1	i	11.2µM*	?	i	?	24.3µM*	?	2.3%	21.7µM*
C=C/C=C/[C@@H]1OC[C@H](/C=C/C=C/C)[C@H]1O	·	·	·	i	·	·	·	·	·
O=C(O)c1cc(-c2ccccc2)nc2ccccc12	·	·	·	-0.5%	·	·	·	·	·
N#Cc1ccc(CN2CCc3nc(C(=O)NCc4cccc(F)c4)oc3CC2)cc1	i	?	?	0.5%[88.5 µM]	?	39.6µM*	?	2.5%[86.2 µM]	31.4µM*
COc1cc(NC(=O)c2cc3n(n2)CC(c2ccc(Br)cc2)OC3)cc(OC)c1OC (centres undefined)	i	?	?	-6.9%	?	?	-24.6%	-2.9%	-19.2%
Cc1ccc(NC(=O)N2CCC3(CC2)CC(Cc2nc(-c4ccccc4)no2)CCO3)cc1C (centres undefined)	i	10µM*	?	-20.5%	?	12.2µM*	15.3µM*	-5.6%	12.2µM*
COc1ccc(CC(=O)Nc2ccc([C@@H](O)[C@H]3COCC(=O)N3Cc3ccc(C(F)(F)F)cc3)cc2)cc1	i	-25.2%	?	-5.5%	31.6µM*	?	-17.8%	-0.6%	-26.0%
COc1ccc(C(=O)N2CCC(Cc3nc(-c4ccccc4)no3)CC2)cc1OC	i	2.82µM*	?	4.9%	?	5.44µM*	6.85µM*	1.2%	5.44µM*
Cc1ccc(CN2CCc3oc(C)c(C(=O)NCCN4CCCCC4)c3C2)cc1	i	-12.8%	-27.9%	-20.7%	?	·	·	·	·

From PubChem
